Most compounds without a hit are left out; they make up all but 0.93% or so of the library.
CDC25B CDK2 inh: primary biochemical HTRF screen for blockers of M-phase inducer phosphatase 2 binding to CDK2/cyclin A | P30305+P24941 | z-score (concentration not given with the values) | 94,000 tested, 0.72% active | HTRF CDC25B-CDK2/CyclinA binding, anti-His/anti-Flag; hits give high values; in the data active = z-score above about 3.2
TAR Tat displ: TAR RNA-Tat peptide displacers, HIV-1, primary screen, biochemical, FRET, FAM/TAMRA-labeled Tat; HIV-1 TAR RNA, Tat peptide displacement FRET; hits give high values; z-score (concentration not given with the values); 100,000 tested, 0.6% active; active = z-score of 3 or more in at least 2 runs
Large screens that a line does not name were inactive; ! = not active in a repeat.

Cc1c(NS(=O)(=O)c2ccc3c(c2)NC(=O)CC(=O)N3)c(=O)n(-c2ccccc2)n1C	none (no result: TAR Tat displ)
OCCNC(=S)Nc1ccc2nc3c4ccccc4c4ccccc4c3nc2c1	CDC25B CDK2 inh 21 (no result: TAR Tat displ)
Cc1cc(C)nc(SCCS(=O)(=O)Cc2ccc(Cl)cc2)n1	none (no result: TAR Tat displ)
CSc1ccc(/C=C/c2nc(=O)c3ccccc3o2)cc1	none
CSc1nc2c(c(Nc3cccc(O)c3)n1)CCC2	none
O=C(NCCc1cccs1)C1CCN(c2nnc(-n3cccc3)s2)CC1	none (no result: CDC25B CDK2 inh)
O=c1[nH]cnc2nn(-c3ccccc3)cc12	TAR Tat displ 4
CC1CN(c2nc3c(c(=O)n(Cc4ccccc4Cl)c(=O)n3C)n2C)CC(C)O1 (stereo not drawn)	none
Cc1sc2ncn(CC(=O)N3CCN(C)CC3)c(=O)c2c1S(=O)(=O)N1CCCCC1	none (no result: TAR Tat displ)
c1ccc(-c2noc(-c3cccc4ccccc34)n2)nc1	CDC25B CDK2 inh 12
COc1ccc(Cl)c(Cn2c(NCCN)nc3c2c(=O)n(C)c(=O)n3C)c1	TAR Tat displ 3.6
O=C1c2ccccc2C(=O)c2c(O)c(O)cc(O)c21	none (no result: CDC25B CDK2 inh)
O=c1cc(CSc2ccc(Cl)cc2)[nH]c2[nH]n(-c3ccccc3)c(=O)c12	TAR Tat displ 4.6
O=c1cc(-c2ccc(O)cc2)oc2cc(O)cc(O)c12	none
CC(=O)NCCNC(=O)c1ccc(NC2=NC3CS(=O)(=O)CC3S2)cc1 (stereo not drawn)	TAR Tat displ 11.2 (no result: CDC25B CDK2 inh)
Cc1nc(-c2cccs2)c(CC(=O)Nc2ccc(N3CCCC3)cc2)s1	CDC25B CDK2 inh 12
O=C(NCCC1=CCCCC1)C1CCN(c2ccc(-c3cccs3)nn2)CC1	none (no result: CDC25B CDK2 inh)
Cc1cc(C)n2nc(CNC(=O)Nc3ccc(Cl)cc3)nc2n1	none
Cc1ccc(S(=O)(=O)/N=C2\C=C(n3cnc4ccccc43)C(=O)c3ccccc32)cc1	CDC25B CDK2 inh 17 (no result: TAR Tat displ)
COc1ccc(-c2noc(N3CCC(N4CCCCC4)CC3)n2)cc1	none
Nc1ccc(-c2nc3ccc(N)cc3[nH]2)cc1	none (no result: TAR Tat displ)
CCOc1ccc(C2CC(=O)N3CN(Cc4cccnc4)CSC3=C2C#N)cc1 (stereo not drawn)	CDC25B CDK2 inh 6.77
COc1ccc(C(=O)Cn2c3ccccc3n3nc(-c4ccco4)nc23)cc1	TAR Tat displ 7.1
CC(C)C(=O)Nc1nc2cc(NS(=O)(=O)c3cccc4nsnc34)ccc2s1	none (no result: CDC25B CDK2 inh)
N#CC1=C2SCN(c3ccc(F)cc3)CN2C(=O)CC1c1cccs1 (stereo not drawn)	CDC25B CDK2 inh 5.95
O=C(CCc1nc(-c2ccncc2)no1)Nc1nccs1	none
Cc1ccc(-c2onc(C)c2C)cc1S(=O)(=O)NC1CC1	none (no result: CDC25B CDK2 inh)
CCn1c(SCC(=O)Nc2nc3ccccc3s2)nnc1-c1cc2ccccc2o1	none (no result: CDC25B CDK2 inh)
CC(C)C(=O)N(c1cc2sc(=O)oc2c2ccccc12)S(=O)(=O)c1cccs1	CDC25B CDK2 inh 7
C=CCn1c(SCC(=O)O)nc2sc3c(c2c1=O)CC(C)(C)OC3	none
O=C(/C=C/c1cccnc1)c1ccc[cH-]1.[Fe+2].c1cc[cH-]c1	CDC25B CDK2 inh 15 (no result: TAR Tat displ)
CCNc1cc(N2CCCC(C(=O)OCC)C2)c2noc3c2c1C(=O)c1ccccc1-3 (stereo not drawn)	none
C=CCNc1nc2c3ccccc3n(C(C)=O)c2s1	none
COc1cccc(-c2nc3c(c(=O)[nH]2)Cc2cccc(OC)c2O3)c1O	TAR Tat displ 12
CS(=O)(=O)c1ccc(C(=O)Nc2nc(-c3ccncc3)cs2)cc1	none (no result: CDC25B CDK2 inh)
CCOc1ccc(C2CC(=O)N3CN(C4CCCC4)CSC3=C2C#N)cc1 (stereo not drawn)	none
O=c1c(O)c(-c2ccccc2O)oc2cc(O)cc(O)c12	none (no result: CDC25B CDK2 inh)
COc1cccc(C(=O)Nc2n[nH]c3ccccc23)c1	CDC25B CDK2 inh 5.2 (no result: TAR Tat displ)
O=C(CSc1nnnn1-c1ccccc1)Nc1ncc2c(n1)CC(c1ccco1)CC2=O (stereo not drawn)	CDC25B CDK2 inh 15
COc1ccc(OC)c(C2/C(=C(/O)c3ccc(C)cc3)C(=O)C(=O)N2c2cccnc2)c1 (stereo not drawn)	CDC25B CDK2 inh 6
COC(=O)C(O)c1ccccc1 (stereo not drawn)	none (no result: CDC25B CDK2 inh)
O=C(Nc1ccc(Br)cc1)N1CCSc2ncccc21	none (no result: CDC25B CDK2 inh)
CCC(=O)N1c2ccc(S(=O)(=O)CCC(=O)Nc3cc(C)on3)cc2CC1C (stereo not drawn)	none (no result: CDC25B CDK2 inh)
COc1cc(OC)c(NC(=O)C(C)Sc2nnc(-c3ccoc3C)o2)cc1Cl (stereo not drawn)	none
O=C1c2ccccc2C(=O)c2c1oc(C(F)(F)F)c2C(=O)c1ccc2ccccc2c1	CDC25B CDK2 inh 9.3 (no result: TAR Tat displ)
Cc1ccc(-c2noc(-c3nnn(-c4cccc(Cl)c4)c3C)n2)cc1	none (no result: CDC25B CDK2 inh)
CSc1ccc(C2CC(=O)N3CN(Cc4ccccc4)CSC3=C2C#N)cc1 (stereo not drawn)	none
CCOC(=O)c1sc(=S)n(-c2ccc(C)cc2)c1N	none (no result: CDC25B CDK2 inh)
COc1ccc(Nc2cc(N3CCOCC3)c3noc4c3c2C(=O)c2ccccc2-4)cc1	none
CCOC(=O)c1c(NC(C)=O)c2c3c(sc2n1Cc1cn2ccccc2n1)CCCC3	none (no result: CDC25B CDK2 inh)
Cc1ccc(S(=O)(=O)Nc2ccc3c(c2)ncn3-c2ccccc2)cc1	none (no result: TAR Tat displ)
O=C(NCc1cccn1Cc1ccccc1F)Nc1ccc(Br)cc1F	none (no result: CDC25B CDK2 inh)
Cc1ccc(N2CSC3=C(C#N)C(c4cccs4)CC(=O)N3C2)cc1C (stereo not drawn)	CDC25B CDK2 inh 6.15
Cc1ccc(Cc2nnc(-c3ccc(N)cc3Cl)o2)cc1	none (no result: CDC25B CDK2 inh)
Cc1ccccc1C(=O)Nc1c(C)nc2c(C)cccn2c1=O	none (no result: CDC25B CDK2 inh)
CC1CC(C)CN(c2cc(NCCCC(=O)O)c3c4c(onc24)-c2ccccc2C3=O)C1 (stereo not drawn)	CDC25B CDK2 inh 3
COc1ccc2c(c1)c(=O)oc1cc3oc(C)c(-c4ccccc4)c3cc12	none
COc1ccccc1CN1CCc2nc(N3CCN(c4ccccn4)CC3)ncc2C1	none (no result: CDC25B CDK2 inh)
Fc1ccc(NCc2ccncc2)cc1	CDC25B CDK2 inh 15
COc1ccc2c3c([nH]c2c1)C(C)(C(=O)O)NCC3 (stereo not drawn)	none
CC(Sc1nc2c(c(=O)[nH]1)CCCC2)C(=O)Nc1ccc(F)cc1 (stereo not drawn)	none
O=C(C1CC1)N1CCCc2cc(NS(=O)(=O)c3ccc(F)cc3)ccc21	none (no result: CDC25B CDK2 inh)
Cc1ccc(C(=O)O)cc1-n1cnc2cccnc21	none
O=C(Nc1nnc2n1CCCS2)c1cc2ccccc2o1	none (no result: CDC25B CDK2 inh)
CC(C)Nc1cc(N2CCN(C(=O)c3ccco3)CC2)c2noc3c2c1C(=O)c1ccccc1-3	TAR Tat displ 5.6
COC(=O)c1ccc(C2/C(=C(/O)c3ccc(C)cc3)C(=O)C(=O)N2c2cccnc2)cc1 (stereo not drawn)	CDC25B CDK2 inh 12
Fc1ccc(NC(=S)Nc2ccc3cn[nH]c3c2)cc1	CDC25B CDK2 inh 20.1 (no result: TAR Tat displ)
CCOC(=O)Cn1c(=O)oc2cc(S(=O)(=O)NC(C)CC)ccc21 (stereo not drawn)	none (no result: TAR Tat displ)
COCCCNC(=O)CCC(=O)N1CCCn2nc(C)cc21	none (no result: CDC25B CDK2 inh)
Cc1oc2ccc(NS(=O)(=O)c3ccc(F)cc3)cc2c1C(=O)O	none
CC(C)C12CN3CC(C(C)C)(CN(C1)C31C(=O)Nc3ccc(Br)cc31)C2=O (stereo not drawn)	none (no result: TAR Tat displ)
CCCn1c(Cn2ccnc2C)nc2cc(NC(=O)c3cccs3)ccc21	none

Compound activity from PubChem.
